Bioassay records from PubChem BioAssay.
This is a sample that favours compounds with a hit; in the whole collection about 1.8% have one here.
LYPLA2 inh – LYPLA2 (human) inhibition in PME1 counter-screen; 320,000 compounds, 0.38% hits; recombinant LYPLA2, FP-Rh probe fluorescence polarization; AID 2177; inhibition, % at 5.9 µM;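 active = inhibition above the screen-wide mean plus 3 SD, limit set per campaign, cut at about 26% in these data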;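 also: 0% = LYPLA2 with DMSO and 100% = wells lacking LYPLA2 enzyme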
PME-1 primary – blocks human protein phosphatase methylesterase 1; Q9Y570; inhibition, % at 5.9 µM; recombinant PME-1, FP-Rh probe fluorescence polarization; 320,000 compounds, 0.53% hits;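 active = inhibition above the campaign mean of all compounds plus 3 SD, cut at about 26% in these data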;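 also: competitive labeling of PME-1 active site by serine hydrolase directed probe; 0% = PME-1 with DMSO and 100% = wells lacking PME-1 enzyme; inhibitors block probe labeling so polarization falls and inhibition rises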
Target sequence (Q9Y570 whole entry, looked up): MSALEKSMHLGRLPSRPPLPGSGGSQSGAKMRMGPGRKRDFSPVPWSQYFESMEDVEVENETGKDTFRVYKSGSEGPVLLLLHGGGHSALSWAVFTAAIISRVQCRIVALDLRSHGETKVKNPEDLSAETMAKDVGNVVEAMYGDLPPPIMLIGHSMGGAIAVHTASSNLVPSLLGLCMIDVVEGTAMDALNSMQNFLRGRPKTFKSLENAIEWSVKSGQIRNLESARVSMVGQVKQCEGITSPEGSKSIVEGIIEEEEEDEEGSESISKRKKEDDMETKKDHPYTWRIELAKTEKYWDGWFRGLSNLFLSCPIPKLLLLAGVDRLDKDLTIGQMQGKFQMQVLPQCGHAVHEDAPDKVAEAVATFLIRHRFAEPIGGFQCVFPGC
Fam108B counter – Fam108B inhibition, counter-screen for RBBP9 inhibitors; 300,000 compounds, 0.33% hits; AID 1947; recombinant Fam108B, FP-Rh probe fluorescence polarization; inhibition, % at 9.51 µM;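 active = inhibition above the screen mean inhibition plus 3 SD, computed separately per campaign, cut at about 18% in these data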;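 also: inhibitors lower polarization as less probe binds the enzyme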
PP1 inh – counter-screen for PP5 inhibitors: inhibitors of human PP1-alpha | P62136 | purified PP1alpha, OMFP fluorescence | inhibition, % at 6.7 µM | 320,000 compounds, 0.9% hits;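 active = inhibition above the mean inhibition of all tested compounds plus 3 SD, computed separately for each screening campaign, cut at about 15% in these data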
LYPLA1 inh – blocks human lysophospholipase 1, a PME1 counter-screen; O75608; recombinant LYPLA1, FP-Rh probe fluorescence polarization; inhibition, % at 5.9 µM; 320,000 compounds, 0.16% hits; AID 2174;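 active = inhibition above the mean of all tested compounds plus 3 SD, set per campaign, cut at about 14% in these data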;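 also: inhibitors block serine hydrolase probe labeling of LYPLA1 so polarization falls; 0% = enzyme with DMSO and 100% = wells lacking LYPLA1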
Target sequence (O75608 whole entry, looked up): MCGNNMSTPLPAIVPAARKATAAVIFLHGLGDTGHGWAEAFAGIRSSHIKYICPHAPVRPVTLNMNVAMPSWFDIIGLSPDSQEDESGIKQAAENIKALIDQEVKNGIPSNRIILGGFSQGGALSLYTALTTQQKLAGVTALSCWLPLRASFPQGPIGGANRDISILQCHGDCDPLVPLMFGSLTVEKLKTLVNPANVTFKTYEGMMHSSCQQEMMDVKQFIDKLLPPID
PP5 inh – inhibitors of human protein phosphatase 5 (PP5) | AID 1987 | purified PP5c, OMFP substrate fluorescence | P53041 | 320,000 compounds, 0.18% hits | inhibition, % at 6.7 µM;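 active = inhibition above the campaign's mean inhibition across all tested compounds plus 3 SD, cut at about 9.5% in these data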;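 also: 0% = DMSO only and 100% = 100 µM cantharidin control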
Fam108b inh conf – Fam108b (mouse) hydrolase inhibition, confirmation assay. shares compounds with Fam108B counter. recombinant Fam108b, FP-Rh probe fluorescence polarization. inhibition, % at 9.51 µM. 930 compounds, 44% hits. AID 1978;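 active = inhibition above a limit from the primary screen, the mean over all compounds plus 3 SD, cut at about 19% in these data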;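 also: 0% = median of active Fam108b wells and 100% = catalytically dead S170A mutant; inhibitors free the probe so polarization falls as inhibition rises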
Fam108b inh – inhibits mouse Fam108b in gel-based ABPP; shares compounds with Fam108B counter; recombinant Fam108b, fluorophosphonate probe; inhibition, % at 20 µM; 260 compounds, 44% hits; AID 588649; in the data active = inhibition above about 40%
* = called active by the depositor; . = no result shown.

SMILES	LYPLA2 inh	PME-1 primary	Fam108B counter	PP1 inh	LYPLA1 inh	PP5 inh	Fam108b inh conf	others
Cc1ccc(C(=O)NCCCN2CCOCC2)cc1S(=O)(=O)N1CCOCC1	10	11	.	-4	4	2	.
Cc1ccc(-n2c(C)cc(C3=NNC(=NC4CC4)SC3)c2C)cc1C	10	1	2	16*	2	4	.
Cc1cc(Nc2ccc(Cl)cc2)nc(NCc2ccccc2)n1	-1	14	34*	17*	-5	8	32*	Fam108b inh=45*
Cc1ccc([N+](=O)[O-])cc1-c1[nH]c(-c2ccc(O)c(O)c2)nc1-c1ccccc1	-9	18	17	6	-11	6	.
O=C1COc2ccc(C(=O)NCc3ccco3)cc2N1	-6	4	-4	-2	-1	-1	.
O=C(Nc1ccc(N2CCN(C(=O)c3ccccc3)CC2)cc1)c1cccnc1	3	-4	-1	-3	-2	1	.
O=C(O)c1ccc(N/N=C/c2ccc(-c3ccc(Cl)cc3Cl)o2)cc1	10	64*	28*	13	11	-2	23*
C[C@H]1c2cccc(O)c2C(O)=C2C(=O)C3(O)C(O)=C(C(N)=O)C(=O)[C@@H](N(C)C)[C@@H]3[C@@H](O)[C@@H]21 (stereo partly specified)	-3	-8	3	2	-2	3	.
C/C(=N\NC(=O)c1ccccc1O)C1C(=O)c2ccccc2C1=O	15	15	51*	9	6	4	51*
COc1cc2c(cc1NC(=O)Nc1ccccc1)oc1ccccc12	4	31*	33*	-1	-11	3	43*	Fam108b inh=90*
O=C(c1ccc2[nH]c(=O)c(=O)[nH]c2c1)N1CCN(c2ccccc2)CC1	-21	-1	0	-4	-3	0	.
CCOc1ccc(NC(=O)Nc2ccc3c(c2)N(C)C(=O)CS3)cc1	-4	33*	-1	-6	-5	4	.
CCOc1ccccc1N1CCN(C(=O)CN2C(=O)NC3(CCCC3)C2=O)CC1	0	-6	-3	0	0	0	.
Cc1cc2cc(CNC(=O)Nc3cccc(Cl)c3)ccc2n1C	-13	-5	-7	16*	-7	3	.
Cc1cc(Nc2ccccc2)nc(NCc2ccccc2)n1	2	7	3	9	-4	5	.
O=C(NCc1ccco1)c1cccc(Nc2nc3ccc(Br)cc3[nH]2)c1	-37	24	25*	4	-17	5	11
CCOC(=O)/C(=C\C=C\N1CCOCC1)C(C)=O	2	-3	-5	-1	-4	2	.
O=C(/C=C/c1ccco1)NC(=S)Nc1ccccc1N1CCCC1	6	7	5	0	-2	3	.
O=C(Cc1ccc(Nc2nc3ccc(Br)cc3[nH]2)cc1)NCCc1cccs1	1	24	14	6	-8	5	.
O=C(COc1ccccc1C(=O)N/N=C\c1ccc(O)c(O)c1)N/N=C/c1ccc(O)c(O)c1	-16	35*	35*	3	-12	4	2
O=C(Nc1ccc(Cl)c(Cl)c1)Nc1ccccc1O	-3	18	20*	9	-18	9	-7
COc1cc2cc(C(=O)N/N=C/c3ccccc3Cl)[nH]c2cc1OC	0	-3	32*	-2	3	4	30*
O=C(Nc1ccc(N2CCN(C(=O)c3ccco3)CC2)cc1)c1ccccc1F	16	-2	-1	0	2	1	.
O=C(COc1ccccc1)NCC(=O)N1CCCCCC1	10	-8	.	-2	3	2	.
O=C(Nc1cccc(Cl)c1)Nc1sccc1-c1nc2ccccc2s1	-30	3	27*	11	-22	1	20*
SMILES	LYPLA2 inh	PME-1 primary	Fam108B counter	PP1 inh	LYPLA1 inh	PP5 inh	Fam108b inh conf	others
CC(C)CN(C(=O)C1COc2ccccc2O1)c1c(N)n(CC(C)C)c(=O)[nH]c1=O (stereo unspecified)	4	1	.	-5	1	1	.
N#Cc1cccc(NC(=O)CSc2ccc3c4c(cccc24)C(=O)c2ccccc2-3)c1	1	10	35*	1	-1	3	21*
Cc1cc(=O)oc2c(C)c(OCC(=O)c3ccccc3)ccc12	1	-3	0	-1	-4	-1	.
O=C(Nc1ccc(CSc2ccccc2)cc1)c1ccco1	0	4	-5	0	1	1	.
O=[N+]([O-])c1ccc2nc(-c3ccc(Cl)cc3)[nH]c2c1	-12	-11	20*	2	-10	5	6
CCCN(C(=O)CCOc1ccc(C(C)(C)C)cc1)c1c(N)n(Cc2ccccc2)c(=O)[nH]c1=O	-4	-8	-4	-6	-1	1	.
CC1CN(S(=O)(=O)c2cccc(C(=O)NCc3ccco3)c2)CC(C)O1 (stereo unspecified)	-7	-7	.	11	-3	-1	.
CC(C)c1ccc(S(=O)(=O)/N=C2/C=C(Sc3ncn[nH]3)C(=O)c3ccccc32)cc1	36*	42*	58*	4	3	11*	36*
N#C/C(=N\Nc1cccc([N+](=O)[O-])c1)C(=O)c1ccc(Br)cc1	7	29*	27*	13	13	2	26*
Nc1nc2ccccc2n1/N=C/c1ccc(Br)cc1	-3	11	29*	7	-2	4	35*
N#CC1(NC(=O)COC(=O)c2nccnc2N)CCCCC1	4	-8	0	-1	-2	-2	.
CCCCn1c(NC(=O)CC)c(C#N)c2nc3ccccc3nc21	-3	2	-3	-2	-1	2	.
